Each structure is given as a SMILES string. The list shows a part of the results. Where a call stands in place of a potency, no number is given. Records with an inconclusive call do not appear. Active and inactive are the calls of the source. Calls follow the shape of the dose curve; as a rule, active = well fitted activation curve with a large enough effect; inconclusive = small, poorly fitted or top-dose-only effect; inactive = flat fitted curve, though single readings scatter. Where a SMILES comes first, the peptide text is derived from it. The star is where a group is joined. OPac = O=C(CO*)c1ccccc1; Bz = O=C(c1ccccc1)*

Sequence of Thyrotropin-releasing hormone receptor (Homo sapiens) (P34981 whole entry, looked up): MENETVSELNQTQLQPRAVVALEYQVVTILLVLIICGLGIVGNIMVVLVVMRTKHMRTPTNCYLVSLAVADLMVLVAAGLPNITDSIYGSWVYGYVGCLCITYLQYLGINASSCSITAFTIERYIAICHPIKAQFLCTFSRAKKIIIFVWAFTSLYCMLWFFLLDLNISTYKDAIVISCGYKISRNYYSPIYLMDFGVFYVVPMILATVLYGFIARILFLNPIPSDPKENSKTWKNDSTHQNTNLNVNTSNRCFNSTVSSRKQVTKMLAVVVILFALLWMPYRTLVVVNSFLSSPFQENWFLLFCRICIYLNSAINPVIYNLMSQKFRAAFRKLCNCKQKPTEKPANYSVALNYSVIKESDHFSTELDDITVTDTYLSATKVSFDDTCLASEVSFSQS

The assay addresses Thyrotropin-releasing hormone receptor (Homo sapiens) (UniProt P34981). The experiment in a line: qHTS for Small Molecule Agonists and Allosteric Enhancers of Human TRH Receptor: Confirmation Screen for Agonists. Also: nearly all actives have a fitted effect of over 75% in size. The following applies: TRHR-expressing cells, agonist activation read-out; series mostly up to 46.1 µM. From the text:
NIH Chemical Genomics Center [NCGC]
NIH Molecular Libraries Probe Centers Network [MLPCN]
Assay Submitter (PI): Marvin Gershengorn
This project aims to identify small drug-like molecules that activate (agonists) the thyrotropin releasing hormone (TRH) receptor (TRHR) or enhance its TRH-stimulated activity (allosteric enhancers). TRHR, a drug-accessible cell surface receptor expressed in specific brain regions, and its ligand TRH have been implicated in several central nervous system disorders, including depression and anxiety. Small molecule TRHR agonists or allosteric enhancers that are metabolically stable and able to cross the blood-brain barrier might serve as probes to elucidate the roles of brain TRH receptors in animal models, and might be valuable as lead compounds for the development of drugs to treat patients with central nervous system disorders.
Upon TRHR-Gq activation in TRHR cells, intracellular calcium is released from stores in the endoplasmic reticulum.
For the HTS assay freshly prepared cells are plated at a density of 2000/well in 3 ul of complete DMEM medium containing 10% serum in 1536-well plates and cultured over night at 37 C in a humidified incubator with 5% CO2. The next day, 2 ul of a no wash calcium dye (ABD Bioquest) was added to the cells and plates were incubated at room temperature for 1 hour. For the assay, assay plates were loaded into the FDSS kinetic plate reader. A 10 cycle (1 second/cycle) baseline measurement is taken and then the FDSS online 1536 pintool delivers 23 nl of compound library (as well as TRH controls) to the plate. The plate is measured for kinetically at 1 cycle/sec for 180 seconds and is considered to be the agonist portion of the assay (eg, compounds which activate a positive calcium response during this portion are flagged as potential agonists). Following the 180 second read, 1 ul of either an EC20 (positive modulation assay) is delivered by an onboard pipette head. Measurements are taken kinetically for an additional 180 seconds.
TRHR FDSS Screening Protocol
1. Reagent, 3 uL 2000 cells/well 1536 TC treated Black plate in media containing 10% FCS
2. Time, 18 hours, 33.5C 5% CO2 (cells grown at 37C)
3. Reagent, 2 uL ABD fluo-8 Ca dye
4. Time, 30 min-1.5hrs hours, Room temp (6 plates/batch)
5. Detector, EX 480/EM 530C, FDSS 10 cycles baseline (1sec/cycle)
6. Compound, 23 nL of stock solution from library
7. Detector, EX 480/EM 530C, FDSS 230 cycles (1sec/cycle) Agonist mode
8. Compound, 1 ul EC20 of TRH made up in HEPES HBSS, 10 nM final
9. Detector, EX 480/EM 530C, FDSS 100 cycles (1sec/cycle) Potentiator mode
Consider `O=C(CNC(=O)c1ccccc1)NCC(=O)OCC(=O)c1ccccc1` (Bz-Gly-Gly-OPac), for which the Potency entry is “inactive”.

The values are drawn from PubChem BioAssay AID493078 (National Center for Advancing Translational Sciences (NCATS), 2011).
